Some test systems named below: T-47D breast; BT-549 breast; MDA-MB-435 melanoma; SW-620 colon; MCF7 breast; HCT-116 colon; HCC-2998 colon; KM12 colon.
Assay in all cases: NCI-60 one-dose screen, 48 h (100 = growth as untreated, 0 = no growth, -100 = all killed)
Holding throughout (details): 10 µM unless noted

The panel holds about 83,000 compounds, 20% with a hit somewhere; the sample as a whole holds those more often.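 Note: values are percent growth. 100 is the growth of untreated cells, values between 100 and 0 indicate rising inhibition; between -100 and 0 indicates cell death.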 Values without a mark were called inactive. Activity calls are given as the source filed them. The calls were made as follows: active = growth percent below 10; inactive = the rest.

Consider `CC(C)C(=O)Nc1nc2c(s1)CCCc1ccn(S(=O)(=O)c3ccccc3)c1-2`, for which the growth with T-47D breast was 91.9%; with BT-549 breast, 89.8%; in the test with MDA-MB-435 melanoma, 106%; in the test with SW-620 colon, 105%; with MCF7 breast, 86.3%; in the test on HCT-116 colon, 78.9%. Also, the growth is 106% in the test on HCC-2998 colon and 97.1% in the test with KM12 colon.

With `CC(C)(C)C(=O)Nc1nc2c(s1)CCc1ccn(S(=O)(=O)c3ccccc3)c1-2`, the growth in the test on T-47D breast is 66.6%; in the test on BT-549 breast, 94.5%; with MDA-MB-435 melanoma it was 108%; with SW-620 colon it was 101%; in the test on MCF7 breast, 85.9%; in the test on HCT-116 colon, 78.7%. Also, the growth with HCC-2998 colon was 100%; in the test with KM12 colon, 89.8%.

With `O=C(O)c1cc2ccccc2cc1Nc1ccccc1`, the growth was 89.3% in the test on T-47D breast; 113% with BT-549 breast; 103% with MDA-MB-435 melanoma; 105% in the test with SW-620 colon; 76.2% with MCF7 breast; 89.7% in the test on HCT-116 colon. Besides, the growth is 99.1% with HCC-2998 colon and 109% in the test with KM12 colon.

With `Clc1ccc2c(NCCNc3nc(Cl)nc4ccccc34)ccnc2c1`, the growth in the test with T-47D breast was -63.6% (active); with BT-549 breast, -65.6% (active); with MDA-MB-435 melanoma, -89.4% (active); with SW-620 colon, -77.1% (active); in the test on MCF7 breast, -63.8% (active); in the test on HCT-116 colon, -96.7% (active). Also, the growth in the test with HCC-2998 colon was -64.1% (active); in the test with KM12 colon, -76.5% (active).

With `COc1ccc(C2CC(c3cc(Cl)c(C)cc3OC)=NN2c2ccc(S(N)(=O)=O)cc2)cc1OC` (stereo not drawn), the growth with T-47D breast was 77%; in the test with BT-549 breast, 83.2%; in the test on MDA-MB-435 melanoma it was 95.8%; in the test with SW-620 colon, 93.6%; with MCF7 breast, 80.4%; with HCT-116 colon, 56.7%. The growth was 99.9% with HCC-2998 colon and 91.8% in the test with KM12 colon.

For `Fc1ccc(/C=N/n2c(-c3cc(Cl)cc(Cl)c3Cl)nn(CNc3ccc(Cl)nn3)c2=S)cc1`, the growth in the test with T-47D breast was 86%; in the test on BT-549 breast, 114%; in the test on MDA-MB-435 melanoma, 97.9%; in the test on SW-620 colon it was 112%; in the test on MCF7 breast, 98.9%; in the test with HCT-116 colon, 78.1%. Moreover, the values for the growth with HCC-2998 colon and in the test with KM12 colon were 107% and 97.3%, respectively.

Consider `CCOC(=O)c1noc2c1CCc1cn(Cc3cc(OC)cc(OC)c3)cc1-2`, for which the growth in the test on T-47D breast was 94.7%; in the test with BT-549 breast, 91.5%; with MDA-MB-435 melanoma, 103%; with SW-620 colon, 103%; with MCF7 breast, 94.9%; in the test with HCT-116 colon, 92.3%. In addition, the growth is 88.9% in the test with HCC-2998 colon and 100% in the test with KM12 colon.

As to `O=C1CCC(=O)N1C1CCCCC1`, the growth with T-47D breast was 85.8%; in the test on BT-549 breast, 102%; in the test with MDA-MB-435 melanoma, 99.5%; with SW-620 colon, 105%; with MCF7 breast, 96.2%; with HCT-116 colon, 99%. Further, the growth with HCC-2998 colon is 103%; in the test with KM12 colon it was 101%.

As to `O=S(=O)(Nc1cccc2cc(OS(=O)(=O)c3ccccc3)ccc12)c1ccccc1`, the growth is 45.5% in the test on T-47D breast; 45.4% in the test on BT-549 breast; -13.8% (active) with MDA-MB-435 melanoma; 29.5% in the test with SW-620 colon; 36.8% in the test on MCF7 breast; 25.4% in the test on HCT-116 colon. Further, the growth is 96.4% in the test with HCC-2998 colon and 36.3% in the test with KM12 colon.

In the case of `O=[N+]([O-])c1cccc(C2c3ccccc3Oc3ccccc32)c1`, the growth in the test with T-47D breast was 86.4%; with BT-549 breast, 116%; with MDA-MB-435 melanoma, 98.1%; with SW-620 colon it was 86.9%; in the test on MCF7 breast, 98.7%; in the test on HCT-116 colon it was 68.3%. Further, the results for the growth in the test on HCC-2998 colon and in the test with KM12 colon were 91.1% and 86.7%, respectively.

For the compound `Cc1cc2c(cc1C)N(C(=O)CCl)CCN2C(=O)CCl`, the growth was -34.5% (active) with T-47D breast; -28.3% (active) in the test on BT-549 breast; -26.9% (active) in the test on MDA-MB-435 melanoma; -78.2% (active) in the test on SW-620 colon; -47.6% (active) in the test on MCF7 breast; -34% (active) with HCT-116 colon. Further, the growth in the test on HCC-2998 colon is -97.9% (active); with KM12 colon, -85.2% (active).

For the compound `COc1ccc(C(=O)NC(=O)Nc2ccc3c(c2)NC(=O)/C3=C\c2[nH]c(C)c(C(=O)O)c2C)c(F)c1`, the growth in the test on T-47D breast is 58.5%; in the test with BT-549 breast it was 21.7%; in the test with MDA-MB-435 melanoma it was 66.4%; in the test on SW-620 colon, 55%; in the test with MCF7 breast, 74.8%; with HCT-116 colon, 59.6%. Also, the growth in the test with HCC-2998 colon was 46.6%; in the test on KM12 colon it was 26.3%.

Consider `COc1cc2nc(C(=O)N3CCCCC3)cc(Nc3ccccc3)c2cc1OC`, for which the growth with T-47D breast is 91.2%; in the test with BT-549 breast, 102%; in the test on MDA-MB-435 melanoma, 104%; in the test with SW-620 colon, 107%; in the test with MCF7 breast, 96.5%; in the test with HCT-116 colon, 99.9%. Also, the growth is 105% with HCC-2998 colon and 99.3% in the test on KM12 colon.

In the case of `C=C1C(=O)O[C@H]2[C@H]1CC/C(COC(=O)c1cccc3ccccc13)=C\CC[C@@]1(C)O[C@@H]21`, the growth in the test with T-47D breast was -60% (active); with BT-549 breast, -45.1% (active); with MDA-MB-435 melanoma, -54.2% (active); with SW-620 colon, -52.8% (active); in the test on MCF7 breast, -42.9% (active); in the test with HCT-116 colon, -93.8% (active). In addition, the growth is 62.7% in the test on HCC-2998 colon and 19.9% in the test on KM12 colon.

Turning to `COc1ccc(C(=O)NC(=O)Nc2ccc3c(c2)NC(=O)/C3=C\c2[nH]c(C)c(C(=O)O)c2C)cc1`, the growth is 45.3% with T-47D breast; 89% with BT-549 breast; 85.2% with MDA-MB-435 melanoma; 52.6% in the test with SW-620 colon; 75% in the test on MCF7 breast; 48.1% with HCT-116 colon. The growth with HCC-2998 colon was 97.7%; in the test with KM12 colon it was 17.8%.

As for `Cc1ccc2nc(-c3ccc(-n4on4-c4ccc(/C=C/c5ccc(-n6on6-c6ccc(-c7nc8ccc(C)cc8s7)cc6)cc5S(=O)(=O)O)c(S(=O)(=O)O)c4)cc3)sc2c1`, the growth with T-47D breast was 95.5%; with BT-549 breast, 114%; with MDA-MB-435 melanoma, 110%; in the test on SW-620 colon it was 117%; with MCF7 breast, 110%; with HCT-116 colon it was 103%. The growth was 107% with HCC-2998 colon and 103% in the test with KM12 colon.

For the origin of these results see PubChem BioAssay (NCI).
